Test results from the supplement of paper PMC8699584.
Counter-ions that a name gives are not always drawn. ± gives the standard deviation of the averaged measurements.

Assays:
Molm13 = assay: cell viability relative to DMSO control (bortezomib = 0%); higher = less growth inhibition; conditions: 10 nM; 72 h
In short: (§1)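 Using 384-well plates, a set of 679 approved and investigational compounds was tested once at 10 nM against acute myeloid leukemia cells (1000 cells per well in 50 µL) over 72 h, with the whole screen done in duplicate. Viability readout relied on CellTiter-Glo luminescence measured on an EnVision reader. For each plate, linear regression mapped values between positive-control-treated cells at 0% and DMSO-treated cells at 100%.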

Mv4-11 = assay: as above; conditions: 10 nM; 72 h
In short: as §1

CN(C)C/C=C/C(=O)Nc1cc2c(Nc3ccc(F)c(Cl)c3)ncnc2cc1O[C@H]1CCOC1 [Afatinib (BIBW2992)]
cell viability (Molm13): 87.5 ± 7.3%
cell viability (Mv4-11): 97.7 ± 6.9%

CN(C)C[C@@H]1CCn2cc(c3ccccc32)C2=C(C(=O)NC2=O)c2cn(c3ccccc23)CCO1 [Ruboxistaurin hydrochloride]
cell viability (Molm13): 90 ± 7.3%
cell viability (Mv4-11): 101 ± 10%

CN(C)CCN(Cc1ccc(Cl)cc1)c1ccccn1 [Chloropyramine hydrochloride]
cell viability (Molm13): 105 ± 27%
cell viability (Mv4-11): 107 ± 12%

CN1CCN(Cc2ccc(-c3cnc4[nH]cc(-c5ccc6[nH]ccc6c5)c4c3)cc2)CC1
cell viability (Molm13): 109 ± 33%
cell viability (Mv4-11): 121 ± 31%

Oc1cccc(-c2nc(N3CCOCC3)c3oc4ncccc4c3n2)c1
cell viability (Molm13): 94.1 ± 2.2%
cell viability (Mv4-11): 104 ± 8.7%

O=C(Nc1cccc(Cl)c1)Nc1ncc(CCNc2ncnc3ccsc23)s1 [SNS-314 Mesylate]
cell viability (Molm13): 64.7 ± 13%
cell viability (Mv4-11): 84.75 ± 0.26%

C#Cc1cccc(Nc2ncnc3cc(OCCOC)c(OCCOC)cc23)c1 [Erlotinib]
cell viability (Molm13): 102 ± 6.9%
cell viability (Mv4-11): 102 ± 10%

Cc1cc(NC(=O)c2cccc(NC(=O)/C=C/CN(C)C)c2)ccc1Nc1nccc(-c2cccnc2)n1
cell viability (Molm13): 92 ± 6.9%
cell viability (Mv4-11): 113 ± 5.2%

CCN1CCN(c2ccc(Nc3cc(N(C)C(=O)Nc4c(Cl)c(OC)cc(OC)c4Cl)ncn3)cc2)CC1
cell viability (Molm13): 110 ± 17%
cell viability (Mv4-11): 106 ± 16%

CCCCCN(CCCOC)C(=O)C(CCC(=O)O)NC(=O)c1ccc(Cl)c(Cl)c1 (centres undefined) [Loxiglumide]
cell viability (Molm13): 85.9 ± 4.4%
cell viability (Mv4-11): 108 ± 3.1%

Cn1cc(C2=C(c3cccc(N)c3)C(=O)NC2=O)c2ccccc21
cell viability (Molm13): 114.2 ± 0.55%
cell viability (Mv4-11): 113 ± 3.2%

CCCCCCCCCCCCc1ccc(S(=O)(=O)Nc2nncs2)cc1
cell viability (Molm13): 108 ± 3%
cell viability (Mv4-11): 100 ± 2%
